Records with an inconclusive call do not appear. Calls of active or inactive are those of the source. Rule for the calls, unless noted: active = hit-call score of the fitted dose curve at least 0.9, where 1 is the maximum; inactive = score below 0.9.
Key:
[1] = CCTE_Shafer_MEA_dev_firing_rate_mean: CCTE's Neural Network Formation Assay for Mean Firing Rate, Shafer Lab (AID 2284031);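 note: curve fitted for loss of firing so AC50 reflects decreased mean firing rate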
How it was run: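 Steps: seed rat cortical cells (1.5 x 10^5/well) with laminin on PEI-coated MEA; dose day 0; record DIV 5/7/9/12, full media and compound exchange after DIV 5 and 9 recordings; compute well-mean firing rate AUC.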

[2] = CCTE_Shafer_MEA_dev_per_burst_spike_percent: CCTE's Neural Network Formation Assay for Percent of Spikes in a Burst, Shafer Lab (AID 2284032);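 note: fitted as a decrease in burst spike percentage below DMSO baseline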
How it was run: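 Value is trapezoidal AUC over recordings on days 5, 7, 9 and 12 of the well-mean fraction of spikes falling in single-electrode bursts; rat cortical cultures exposed continuously from plating, treatment renewed DIV 5 and 9, fitted downward against DMSO.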

[3] = CCTE_Shafer_MEA_dev_active_electrodes_number: CCTE's Neural Network Formation Assay for Number of Active Electrodes, Shafer Lab (AID 2284040; active = hit-call score of the fitted dose curve at least 0.9, where 1 is the maximum;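 note: potency for loss of active electrodes versus DMSO so lower counts are hits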)
How it was run: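 Counts electrodes per well firing at least 5 spikes/min, recorded on days 5, 7, 9 and 12 in rat cortical cultures dosed continuously from plating (treatment refreshed DIV 5, 9). Value is the area under the curve over recordings, fitted downward relative to DMSO.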

[4] = CCTE_Shafer_MEA_dev_burst_rate: CCTE's Neural Network Formation Assay for Burst Rate, Shafer Lab (AID 2284042);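 note: potency for loss of burst rate below DMSO control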
How it was run: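 Rat primary cortical cultures on PEI/laminin MEA; compound from plating, re-dosed at DIV 5, 9 media change. Single-electrode bursts/recording length, well mean of active electrodes; AUC over DIV 5–12 recordings; loss-of-signal vs DMSO.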

[5] = CCTE_Shafer_MEA_dev_bursting_electrodes_number: CCTE's Neural Network Formation Assay for Number of Bursting Electrodes, Shafer Lab (AID 2284043; active = hit-call score of the fitted dose curve at least 0.9, where 1 is the maximum;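 note: potency is for loss of bursting electrodes relative to DMSO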)
How it was run: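 Counted: electrodes with burst rate ≥1 per 2 min in each well. Cells: primary rat cortex, 1.5 x 10^5/well, on 16-electrode MEA wells. Exposure: DIV 0–12, compound renewed DIV 5 and 9. Recording days 5, 7, 9, 12; AUC vs DMSO baseline.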

[6] = CCTE_Shafer_MEA_dev_per_burst_interspike_interval: CCTE's Neural Network Formation Assay for Burst Interspike Interval, Shafer Lab (AID 2284044);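 note: potency for a decrease of within-burst interspike interval below DMSO level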
How it was run: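 Readout is the average time between spikes inside single-electrode bursts, taken as a well mean across bursting electrodes. Cortical neurons from rat developed networks on MEA plates under continuous 12-day exposure; recordings on days 5, 7, 9 and 12 were integrated by trapezoidal AUC.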

[7] = CCTE_Shafer_MEA_dev_burst_duration_mean: CCTE's Neural Network Formation Assay for Mean Burst Duration, Shafer Lab (AID 2284045)
How it was run: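 Network-formation assay in primary rat cortical neurons; treatment spans twelve days of development. Mean burst duration per well is integrated by trapezoidal AUC and fitted in the loss-of-signal direction against DMSO baseline.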

[8] = CCTE_Shafer_MEA_dev_interburst_interval_mean: CCTE's Neural Network Formation Assay for Mean Interburst Interval, Shafer Lab (AID 2284046);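 note: well-mean interburst interval of bursting electrodes as AUC over four recording days; curve fitted for decrease in interburst interval relative to DMSO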
How it was run: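 Rat cortical neurons, 1.5 x 10^5 cells/well, 48-well MEA; compound from day 0 through DIV 12, media and treatment renewed DIV 5/9. Recordings DIV 5, 7, 9, 12; well-mean interburst interval → trapezoidal AUC, loss direction vs DMSO.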

[9] = CCTE_Shafer_MEA_dev_inter_network_spike_interval_mean: CCTE's Neural Network Formation Assay for Mean Inter-network Spike Interval, Shafer Lab (AID 2284047)
How it was run: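 Primary rat cortical neurons on PEI-coated 48-well MEAs (16 electrodes/well) were exposed from plating day 0 to DIV 12, with dosing renewed at DIV 5 and 9. Recordings at DIV 5, 7, 9, 12 were collapsed by trapezoidal AUC, loss-of-signal fit vs DMSO.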

[10] = CCTE_Shafer_MEA_dev_network_spike_number: CCTE's Neural Network Formation Assay for Number of Network Spikes, Shafer Lab (AID 2284048);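 note: fit as a loss of signal meaning fewer network spikes than DMSO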
How it was run: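 Extracellular recordings from 16-electrode wells track network formation in rat cortical cultures under continuous treatment from plating. The endpoint is network spike number, expressed as AUC across DIV 5–12 relative to DMSO vehicle.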

[11] = CCTE_Shafer_MEA_dev_network_spike_peak: CCTE's Neural Network Formation Assay for Mean Number of Electrodes in Network Spike, Shafer Lab (AID 2284049);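 note: fitted for loss of signal meaning fewer electrodes in network spikes than DMSO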
How it was run: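 Continuous 12-day exposure of rat cortical cultures, starting at plating, on MEA plates. Endpoint: electrodes participating in network-spike peaks, AUC across DIV 5–12, DMSO as negative control.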

[12] = CCTE_Shafer_MEA_dev_spike_duration_mean: CCTE's Neural Network Formation Assay for Mean Spike Duration, Shafer Lab (AID 2284051);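 note: mean network spike duration pooled as area under curve over DIV 5 to 12 recordings; potency for a decrease in mean network spike duration versus DMSO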
How it was run: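 Rat cortical primary cultures, 48-well MEA (16 electrodes/well); compound from plating, renewed DIV 5, 9. Network spike duration (AxIS adaptive detector) recorded DIV 5/7/9/12, combined as trapezoidal AUC; loss direction vs DMSO.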

[13] = CCTE_Shafer_MEA_dev_network_spike_duration_std: CCTE's Neural Network Formation Assay for Standard Deviation of Network Spike Duration, Shafer Lab (AID 2284052);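 note: area under curve of spike duration SD across recording days 5 to 12; hits are decreases in network spike duration SD versus DMSO vehicle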
How it was run: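 Rat cortical cultures, 1.5 x 10^5 cells/well, exposed continuously from plating to DIV 12 with media/compound renewal at DIV 5, 9. Spontaneous activity recorded DIV 5/7/9/12, AxIS adaptive spike detector; AUC across days; negative direction vs DMSO.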

[14] = CCTE_Shafer_MEA_dev_per_network_spike_spike_number_mean: CCTE's Neural Network Formation Assay for Mean Number of Spikes in a Network Spike, Shafer Lab (AID 2284053)
How it was run: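 Rat cortical primary cultures on 48-well MEA; compound from day 0, re-dosed with full media change DIV 5, 9. Recorded DIV 5, 7, 9, 12; spikes in 0.05 s window at network-spike peak ÷ total network spikes; AUC; loss vs DMSO.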

[15] = CCTE_Shafer_MEA_dev_per_network_spike_spike_percent: CCTE's Neural Network Formation Assay for Percent of Spikes in a Network Spike, Shafer Lab (AID 2284054)
How it was run: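 Developing networks of rat cortical neurons are dosed at day 0 and recorded extracellularly four times up to day 12. The endpoint is the area under the curve of percent spikes in network spikes, fitted in the negative direction relative to DMSO.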

[16] = CCTE_Shafer_MEA_dev_LDH: CCTE's Lactate Dehydrogenase Assay for Cytotoxicity in the Neural Network Formation Assay, Shafer Lab (AID 2284068; active = hit-call score of the fitted dose curve at least 0.9, where 1 is the maximum;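 note: exposure for twelve days from plating with re-dosing on DIV 5 and 9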)
How it was run: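 Rat cortical primary neurons, MEA culture; dosing day 0–12, full medium plus compound exchange DIV 5, 9. Read-out: LDH enzyme activity, spectrophotometric. DMSO = negative control/baseline; signal loss → cytotoxicity.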

[17] = CCTE_Shafer_MEA_dev_AB: CCTE's Alamar Blue Assay for Cytotoxicity in the Neural Network Formation Assay, Shafer Lab (AID 2284083; active = hit-call score of the fitted dose curve at least 0.9, where 1 is the maximum;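 note: resazurin reduction fluorescence as viability of cultured neurons; twelve days of exposure from plating with re-dosing on DIV 5 and 9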)
How it was run: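 Rat cortical primary cultures, 1.5 x 10^5 cells/well on MEA; continuous compound exposure over 12 days of network development, re-dosed with full medium change DIV 5 and 9. Alamar Blue fluorescence; loss of signal = cytotoxicity vs DMSO baseline.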

[18] = CCTE_Shafer_MEA_dev_correlation_coefficient_mean: CCTE's Neural Network Formation Assay for Mean Correlation Coefficient, Shafer Lab (AID 2284093);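 note: well mean pairwise spike train correlation integrated as AUC over recording days 5 to 12; potency fitted for loss of correlation relative to DMSO vehicle wells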
How it was run: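 Rat cortical cultures, 1.5 x 10^5 cells/well, dosed from day 0 for 12 days. Spontaneous spikes recorded DIV 5/7/9/12; electrode-pair correlation coefficients averaged, AUC taken. Fit in loss direction vs DMSO.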

[19] = UKN2_HCS_IMR90_neural_migration: University of Konstanz (UKN) Leist Lab Neural Crest Cell Migration Assay in human induced IMR90 Pluripotent Stem Cells (UKN2) (AID 2284204); details: actives raise or lower the signal
How it was run: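 Using a 96-well stopper format with PLO/laminin/fibronectin coating, neural crest cells from iPSC migrate in cytokine-supplemented N2-S medium; after 24 h, chemicals are applied for a further 24 h, then cells are imaged after dye staining.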

[20] = IUF_NPC1b_proliferation_BrdU_72hr: Leibniz Research Institute for Environmental Medicine (IUF) 72-hour Neural Progenitor Cell Bromodeoxyuridine (BrdU) Proliferation Assay (NPC1b) (AID 2284207)
How it was run: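 Neural progenitor spheres of human fetal origin are treated for three days; BrdU added for the last 16 h is quantified by luminescence ELISA, with DMSO as baseline and EGF/FGF omission as positive control.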

[21] = IUF_NPC1a_proliferation_area_72hr: Leibniz Research Institute for Environmental Medicine (IUF) 72-hour Neural Progenitor Cell Proliferation Area Assay (NPC1a) (AID 2284208)
How it was run: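 hNPC spheres (human fetal cortex, GW 16-19), one per poly-Hema U-bottom well; EGF+FGF medium; dosed day 0, no re-dosing; 72 h, 37C, 5% CO2; phase-contrast sphere area; DMSO = baseline; minus-GF = positive ctrl.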

[22] = IUF_NPC1_viability_72hr: Viability Assessment at 72 hours in the Leibniz Research Institute for Environmental Medicine (IUF) Neural Progenitor Cell Proliferation Assay (NPC1) (AID 2284209)
How it was run: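 Spheres of primary human neural progenitors were plated singly in proliferation medium and treated for 72 h. Mitochondrial reduction of resazurin was then measured by fluorescence and analysed against DMSO controls.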

[23] = CCTE_Mundy_HCI_Cortical_Synap_Neur_Matur_NeuriteSpotCountPerNeuriteLength: CCTE's Synaptogenesis and Neurite Maturation Assay in rat cortical cells for Neurite Spot Count per Neurite Length, Mundy Lab (AID 2284210)
How it was run: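 Neurite-associated synapse density (synaptophysin puncta per unit neurite length) is measured by fluorescence high-content imaging in rat cortical cultures treated from DIV 7 and fixed at DIV 12, with DMSO as negative control.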

[24] = CCTE_Mundy_HCI_Cortical_Synap_Neur_Matur_BPCount: CCTE's Synaptogenesis and Neurite Maturation Assay in rat cortical cells for Branch Point Count, Mundy Lab (AID 2284211)
How it was run: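 HCI read-out of branch points from MAP2/synaptophysin/Hoechst immunofluorescence; rat cortical cultures, AraC DIV 5, dosing DIV 7, fixed DIV 12; fit in positive direction vs DMSO baseline.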

[25] = CCTE_Mundy_HCI_Cortical_NOG_NeuriteCount: CCTE's Neurite Outgrowth Assay in rat cortical cells for Neurite Count, Mundy Lab (AID 2284212);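 note: cells fixed about two days after chemical exposure began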
How it was run: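 Rat cortical primary cells; compound added 2 h post-plating, 1/10 dilution of working solution. Anti-betaIII-tubulin/AF488 ICC; ArrayScan neurite count vs DMSO.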

Measured: AC50

BrC1CC(Br)CC(Br)CC(Br)CC(Br)CC(Br)C1 (stereo not given)
active: [1] 8.92 µM | [2] 4.4 µM | [3] 6.75 µM | [4] 4.73 µM | [5] 5.42 µM | [6] 8.48 µM | [8] 4.31 µM | [10] 8.72 µM | [11] 7.04 µM | [12] 3.57 µM | [13] 5.04 µM | [14] 4.17 µM | [15] 6.85 µM | [16] 10.6 µM | [17] 12.6 µM | [18] 2.92 µM | [19] 5.5 µM | [20] 8.81 µM | [23] 3.49 µM | [24] 3.17 µM | [25] 8.41 µM
inactive: [7] | [9] | [21] | [22]

Source: PubChem BioAssay (EPA / NIEHS)
